Assays:
[1] = target: Death-associated protein kinase 1 (Homo sapiens) (UniProt P53355); conditions: at 1 µM;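 also: each value is a mean inhibition figure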
[2] = target: T1, Serine/threonine-protein kinase DCLK2 (Homo sapiens) (UniProt Q8N568); conditions: at 0.1 µM
T1 sequence (whole entry): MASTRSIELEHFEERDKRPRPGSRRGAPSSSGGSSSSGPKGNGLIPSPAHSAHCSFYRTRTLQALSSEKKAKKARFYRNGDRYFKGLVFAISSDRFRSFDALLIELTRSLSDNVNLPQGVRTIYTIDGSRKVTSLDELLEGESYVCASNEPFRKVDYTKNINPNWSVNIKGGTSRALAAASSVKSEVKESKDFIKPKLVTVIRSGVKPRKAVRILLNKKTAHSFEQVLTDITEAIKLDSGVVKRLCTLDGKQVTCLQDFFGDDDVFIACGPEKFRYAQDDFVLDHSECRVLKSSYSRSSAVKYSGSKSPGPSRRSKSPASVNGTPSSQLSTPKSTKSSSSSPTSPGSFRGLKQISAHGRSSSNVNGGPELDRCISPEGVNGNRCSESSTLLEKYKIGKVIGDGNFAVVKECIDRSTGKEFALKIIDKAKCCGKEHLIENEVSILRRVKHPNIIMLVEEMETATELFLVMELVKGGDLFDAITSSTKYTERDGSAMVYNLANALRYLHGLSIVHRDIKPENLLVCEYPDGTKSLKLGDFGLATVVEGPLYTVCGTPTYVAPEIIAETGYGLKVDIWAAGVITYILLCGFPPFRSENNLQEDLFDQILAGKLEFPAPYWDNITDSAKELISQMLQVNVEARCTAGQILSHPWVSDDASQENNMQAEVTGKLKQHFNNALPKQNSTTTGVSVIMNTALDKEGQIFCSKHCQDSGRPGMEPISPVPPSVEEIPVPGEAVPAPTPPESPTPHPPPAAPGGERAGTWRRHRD

[3] = target: T1, Serine/threonine-protein kinase DCLK2 (Homo sapiens); conditions: at 1 µM
[4] = target: MAP kinase-activated protein kinase 2 (Homo sapiens) (UniProt P49137); conditions: at 0.1 µM
[5] = target: MAP kinase-activated protein kinase 2 (Homo sapiens) (UniProt P49137); conditions: at 1 µM
[6] = target: MAP kinase-activated protein kinase 3 (Homo sapiens) (UniProt Q16644); conditions: at 0.1 µM
[7] = target: MAP kinase-activated protein kinase 3 (Homo sapiens) (UniProt Q16644); conditions: at 1 µM
[8] = target: Serine/threonine-protein kinase MARK1 (Homo sapiens) (UniProt Q9P0L2); conditions: at 0.1 µM
[9] = target: Serine/threonine-protein kinase MARK1 (Homo sapiens) (UniProt Q9P0L2); conditions: at 1 µM
[10] = target: MAP/microtubule affinity-regulating kinase 3 (Homo sapiens) (UniProt P27448); conditions: at 0.1 µM
[11] = target: MAP/microtubule affinity-regulating kinase 3 (Homo sapiens) (UniProt P27448); conditions: at 1 µM
[12] = target: T2, MAP/microtubule affinity-regulating kinase 4 (Homo sapiens) (UniProt Q96L34); conditions: at 0.1 µM
T2 sequence (whole entry): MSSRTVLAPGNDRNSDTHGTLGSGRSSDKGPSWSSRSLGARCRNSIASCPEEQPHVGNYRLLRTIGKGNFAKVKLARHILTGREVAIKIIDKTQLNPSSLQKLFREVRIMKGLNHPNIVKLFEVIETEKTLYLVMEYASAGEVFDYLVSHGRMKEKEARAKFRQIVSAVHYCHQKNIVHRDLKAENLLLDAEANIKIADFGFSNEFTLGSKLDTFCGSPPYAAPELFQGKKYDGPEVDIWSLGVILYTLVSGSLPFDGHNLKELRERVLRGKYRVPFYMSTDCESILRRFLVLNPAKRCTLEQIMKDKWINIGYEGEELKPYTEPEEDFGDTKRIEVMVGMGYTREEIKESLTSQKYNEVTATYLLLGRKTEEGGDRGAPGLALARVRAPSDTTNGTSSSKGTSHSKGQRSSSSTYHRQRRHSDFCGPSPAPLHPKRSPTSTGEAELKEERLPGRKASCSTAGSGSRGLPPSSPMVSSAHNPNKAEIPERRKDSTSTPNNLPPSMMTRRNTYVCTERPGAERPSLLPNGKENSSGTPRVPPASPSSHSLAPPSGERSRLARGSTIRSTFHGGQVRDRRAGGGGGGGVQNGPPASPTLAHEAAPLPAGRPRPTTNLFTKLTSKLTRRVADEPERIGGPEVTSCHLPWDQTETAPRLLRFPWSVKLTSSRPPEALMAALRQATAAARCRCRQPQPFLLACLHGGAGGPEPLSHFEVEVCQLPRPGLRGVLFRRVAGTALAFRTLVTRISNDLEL

[13] = target: T2, MAP/microtubule affinity-regulating kinase 4 (Homo sapiens); conditions: at 1 µM
[14] = target: Maternal embryonic leucine zipper kinase (Homo sapiens) (UniProt Q14680); conditions: at 0.1 µM
[15] = target: Maternal embryonic leucine zipper kinase (Homo sapiens) (UniProt Q14680); conditions: at 1 µM
[16] = target: MAP kinase-interacting serine/threonine-protein kinase 1 (Homo sapiens) (UniProt Q9BUB5); conditions: at 0.1 µM
[17] = target: MAP kinase-interacting serine/threonine-protein kinase 1 (Homo sapiens) (UniProt Q9BUB5); conditions: at 1 µM
[18] = target: MAP kinase-interacting serine/threonine-protein kinase 2 (Homo sapiens) (UniProt Q9HBH9); conditions: at 0.1 µM
[19] = target: MAP kinase-interacting serine/threonine-protein kinase 2 (Homo sapiens) (UniProt Q9HBH9); conditions: at 1 µM
[20] = target: Serine/threonine-protein kinase MARK2 (Homo sapiens) (UniProt Q7KZI7); conditions: at 0.1 µM;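 also: mean percent inhibition of PAR-1Balpha kinase activity, reported from the GSK PKIS screen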
Chain of Serine/threonine-protein kinase MARK2 (Homo sapiens) (Q7KZI7 whole entry): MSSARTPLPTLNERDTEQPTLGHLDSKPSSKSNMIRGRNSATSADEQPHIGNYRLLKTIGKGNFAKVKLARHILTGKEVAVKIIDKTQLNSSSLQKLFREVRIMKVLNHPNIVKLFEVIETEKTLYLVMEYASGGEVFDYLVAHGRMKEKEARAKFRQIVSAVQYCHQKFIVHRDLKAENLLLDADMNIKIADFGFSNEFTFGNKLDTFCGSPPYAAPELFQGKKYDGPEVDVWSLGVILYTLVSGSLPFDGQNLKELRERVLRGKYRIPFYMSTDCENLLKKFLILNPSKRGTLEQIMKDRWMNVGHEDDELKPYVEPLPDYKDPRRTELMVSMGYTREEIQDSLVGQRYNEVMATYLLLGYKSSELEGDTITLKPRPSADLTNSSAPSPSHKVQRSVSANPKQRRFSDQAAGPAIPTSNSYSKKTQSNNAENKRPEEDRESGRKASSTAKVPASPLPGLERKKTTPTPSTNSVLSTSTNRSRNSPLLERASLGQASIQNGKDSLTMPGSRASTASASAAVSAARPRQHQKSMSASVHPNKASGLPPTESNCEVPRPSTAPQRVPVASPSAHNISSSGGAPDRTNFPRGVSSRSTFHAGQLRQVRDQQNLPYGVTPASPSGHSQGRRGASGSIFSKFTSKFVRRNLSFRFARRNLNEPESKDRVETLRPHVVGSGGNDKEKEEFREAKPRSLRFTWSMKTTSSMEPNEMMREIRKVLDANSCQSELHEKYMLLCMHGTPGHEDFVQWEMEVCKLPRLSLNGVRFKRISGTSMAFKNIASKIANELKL

Chain of MAP kinase-activated protein kinase 3 (Homo sapiens) (Q16644 whole entry, looked up): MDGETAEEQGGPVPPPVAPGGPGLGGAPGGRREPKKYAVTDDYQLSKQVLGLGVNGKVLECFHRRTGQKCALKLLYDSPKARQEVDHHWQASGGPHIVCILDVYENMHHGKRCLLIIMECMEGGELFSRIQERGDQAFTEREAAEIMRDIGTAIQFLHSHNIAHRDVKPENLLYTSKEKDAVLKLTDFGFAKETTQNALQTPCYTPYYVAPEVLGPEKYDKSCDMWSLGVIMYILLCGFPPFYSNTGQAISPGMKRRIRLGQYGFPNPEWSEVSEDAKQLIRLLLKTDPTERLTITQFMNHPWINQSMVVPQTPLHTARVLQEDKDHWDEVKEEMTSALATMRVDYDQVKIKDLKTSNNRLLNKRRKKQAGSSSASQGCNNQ
Chain of Serine/threonine-protein kinase MARK1 (Homo sapiens) (Q9P0L2 whole entry, looked up): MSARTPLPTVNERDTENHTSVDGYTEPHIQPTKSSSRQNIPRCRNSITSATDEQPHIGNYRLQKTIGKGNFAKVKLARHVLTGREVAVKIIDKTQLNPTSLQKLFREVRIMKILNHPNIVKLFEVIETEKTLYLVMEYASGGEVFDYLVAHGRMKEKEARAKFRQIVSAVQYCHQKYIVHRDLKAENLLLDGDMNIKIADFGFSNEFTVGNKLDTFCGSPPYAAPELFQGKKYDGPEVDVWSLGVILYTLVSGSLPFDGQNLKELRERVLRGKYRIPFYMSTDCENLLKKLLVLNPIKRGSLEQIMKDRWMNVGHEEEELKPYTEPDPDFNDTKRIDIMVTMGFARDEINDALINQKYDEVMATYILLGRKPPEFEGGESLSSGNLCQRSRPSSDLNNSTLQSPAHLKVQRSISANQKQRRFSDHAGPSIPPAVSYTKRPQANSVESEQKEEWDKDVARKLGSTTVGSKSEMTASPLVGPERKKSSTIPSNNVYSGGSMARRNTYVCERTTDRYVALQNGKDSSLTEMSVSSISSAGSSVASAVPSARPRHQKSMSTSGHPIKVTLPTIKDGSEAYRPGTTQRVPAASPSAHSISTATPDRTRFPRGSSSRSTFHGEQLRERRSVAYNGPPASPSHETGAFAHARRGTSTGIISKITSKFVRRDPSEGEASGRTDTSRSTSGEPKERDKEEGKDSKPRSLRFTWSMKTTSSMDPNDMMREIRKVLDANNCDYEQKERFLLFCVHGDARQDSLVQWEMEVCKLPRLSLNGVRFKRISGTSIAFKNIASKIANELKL
Chain of Maternal embryonic leucine zipper kinase (Homo sapiens) (Q14680 whole entry, looked up): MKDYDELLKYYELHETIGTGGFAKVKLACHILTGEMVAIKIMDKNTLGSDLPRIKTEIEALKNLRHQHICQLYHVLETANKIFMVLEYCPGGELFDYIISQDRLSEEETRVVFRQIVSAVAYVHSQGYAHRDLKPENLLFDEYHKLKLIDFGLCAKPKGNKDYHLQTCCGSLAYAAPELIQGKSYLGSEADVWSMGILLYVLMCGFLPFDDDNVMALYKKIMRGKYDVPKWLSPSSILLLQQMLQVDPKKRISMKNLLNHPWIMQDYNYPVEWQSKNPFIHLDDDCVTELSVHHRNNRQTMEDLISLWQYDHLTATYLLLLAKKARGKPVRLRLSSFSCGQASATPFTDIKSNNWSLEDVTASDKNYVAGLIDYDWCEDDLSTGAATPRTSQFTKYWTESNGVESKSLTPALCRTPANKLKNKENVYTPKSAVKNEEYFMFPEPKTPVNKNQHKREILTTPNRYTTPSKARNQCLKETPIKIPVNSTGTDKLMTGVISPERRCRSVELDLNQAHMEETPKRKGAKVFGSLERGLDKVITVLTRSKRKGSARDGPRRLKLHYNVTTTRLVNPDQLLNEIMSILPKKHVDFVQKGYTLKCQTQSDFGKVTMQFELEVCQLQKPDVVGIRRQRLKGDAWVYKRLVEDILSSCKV
Chain of MAP kinase-activated protein kinase 2 (Homo sapiens) (P49137 whole entry, looked up): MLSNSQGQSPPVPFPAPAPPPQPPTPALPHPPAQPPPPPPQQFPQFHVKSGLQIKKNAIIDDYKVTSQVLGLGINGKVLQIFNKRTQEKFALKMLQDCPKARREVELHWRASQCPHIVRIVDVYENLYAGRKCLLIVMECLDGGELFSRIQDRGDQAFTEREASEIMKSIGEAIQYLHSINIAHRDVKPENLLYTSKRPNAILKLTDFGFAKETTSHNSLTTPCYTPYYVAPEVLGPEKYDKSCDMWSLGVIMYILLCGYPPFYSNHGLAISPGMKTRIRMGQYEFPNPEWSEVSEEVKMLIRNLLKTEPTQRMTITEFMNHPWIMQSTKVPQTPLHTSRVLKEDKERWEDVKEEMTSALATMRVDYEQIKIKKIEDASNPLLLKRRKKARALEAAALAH
Chain of MAP kinase-interacting serine/threonine-protein kinase 2 (Homo sapiens) (Q9HBH9 whole entry, looked up): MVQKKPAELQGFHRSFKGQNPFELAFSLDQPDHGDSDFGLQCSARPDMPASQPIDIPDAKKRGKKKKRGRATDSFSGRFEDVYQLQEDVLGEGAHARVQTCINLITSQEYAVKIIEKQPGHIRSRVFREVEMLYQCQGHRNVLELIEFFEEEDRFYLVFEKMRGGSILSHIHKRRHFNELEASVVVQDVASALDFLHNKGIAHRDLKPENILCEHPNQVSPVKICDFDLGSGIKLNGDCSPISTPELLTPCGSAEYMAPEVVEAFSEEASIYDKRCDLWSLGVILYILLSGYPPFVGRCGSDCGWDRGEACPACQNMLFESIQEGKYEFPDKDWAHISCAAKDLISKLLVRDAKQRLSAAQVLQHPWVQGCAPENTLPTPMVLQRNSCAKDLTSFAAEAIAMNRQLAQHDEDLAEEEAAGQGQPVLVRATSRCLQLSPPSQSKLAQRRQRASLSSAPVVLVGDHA
Chain of MAP kinase-interacting serine/threonine-protein kinase 1 (Homo sapiens) (Q9BUB5 whole entry, looked up): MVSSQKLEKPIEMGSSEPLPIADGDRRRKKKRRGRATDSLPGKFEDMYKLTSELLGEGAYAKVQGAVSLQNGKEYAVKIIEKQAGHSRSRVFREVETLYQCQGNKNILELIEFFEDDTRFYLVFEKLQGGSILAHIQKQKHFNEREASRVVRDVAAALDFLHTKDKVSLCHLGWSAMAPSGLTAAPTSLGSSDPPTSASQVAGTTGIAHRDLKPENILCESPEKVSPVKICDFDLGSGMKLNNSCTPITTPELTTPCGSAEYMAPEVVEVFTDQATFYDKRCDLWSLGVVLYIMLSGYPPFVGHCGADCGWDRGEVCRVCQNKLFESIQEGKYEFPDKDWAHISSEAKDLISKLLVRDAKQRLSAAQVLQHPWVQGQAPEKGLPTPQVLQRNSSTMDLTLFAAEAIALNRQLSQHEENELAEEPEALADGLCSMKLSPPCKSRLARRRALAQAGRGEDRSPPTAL
Chain of MAP/microtubule affinity-regulating kinase 3 (Homo sapiens) (P27448 whole entry, looked up): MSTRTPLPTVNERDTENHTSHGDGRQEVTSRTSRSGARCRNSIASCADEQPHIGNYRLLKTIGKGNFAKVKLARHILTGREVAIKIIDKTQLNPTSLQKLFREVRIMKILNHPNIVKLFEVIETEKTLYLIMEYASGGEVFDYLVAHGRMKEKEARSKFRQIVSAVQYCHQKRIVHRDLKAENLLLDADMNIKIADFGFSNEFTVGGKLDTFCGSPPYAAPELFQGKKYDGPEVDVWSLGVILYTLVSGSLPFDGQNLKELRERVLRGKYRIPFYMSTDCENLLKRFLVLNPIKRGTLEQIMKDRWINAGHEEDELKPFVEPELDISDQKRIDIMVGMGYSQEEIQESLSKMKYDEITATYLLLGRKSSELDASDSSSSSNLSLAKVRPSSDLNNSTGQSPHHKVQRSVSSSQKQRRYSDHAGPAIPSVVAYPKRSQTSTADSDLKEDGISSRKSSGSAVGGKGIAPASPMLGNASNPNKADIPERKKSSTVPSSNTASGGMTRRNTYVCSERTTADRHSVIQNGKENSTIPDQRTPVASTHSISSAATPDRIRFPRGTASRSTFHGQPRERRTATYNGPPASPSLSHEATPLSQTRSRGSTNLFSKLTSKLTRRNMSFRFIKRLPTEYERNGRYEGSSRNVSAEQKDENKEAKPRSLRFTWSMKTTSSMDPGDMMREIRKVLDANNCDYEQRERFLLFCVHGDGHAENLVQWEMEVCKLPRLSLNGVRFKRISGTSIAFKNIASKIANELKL

SMILES	inhibition [1]	inhibition [2]	inhibition [3]	inhibition [4]	inhibition [5]	inhibition [6]	inhibition [7]	inhibition [8]	inhibition [9]	inhibition [10]	inhibition [11]	inhibition [12]	inhibition [13]	inhibition [14]	inhibition [15]	inhibition [16]	inhibition [17]	inhibition [18]	inhibition [19]	inhibition [20]
CN(C)CCCNc1nccc(-c2c(-c3ccc(F)cc3)nn3cc(C(F)(F)F)ccc23)n1	0.77%	-2.25%	-1.62%	-0.13%	0.05%	8.23%	22.7%	3.37%	1.8%	3.54%	3%	1.09%	2.72%	1.14%	2.95%	1.94%	8.83%	0.89%	6.51%	-0.22%
FC(F)(F)c1cccc(Nc2nccc(-c3cnn4nc(-c5ccccc5)ccc34)n2)c1	1.95%	-0.23%	2.76%	1.22%	-0.44%	3.72%	2.87%	2.35%	2.53%	3.77%	1.86%	1.13%	1.01%	4.89%	32.3%	2.28%	2.48%	0.22%	4.37%	-0.36%
COc1cccc(/C=N/Nc2ncnc3c2cnn3-c2cccc(OC)c2)c1	-2.35%	-0.11%	1.93%	2.15%	2.31%	2.37%	2.33%	0.69%	2.26%	-0.24%	0.87%	0.94%	0.58%	3.83%	9.57%	2.02%	4.36%	-0.25%	2.4%	-5.9%
COC(=O)Nc1nc2ccc(Sc3ccc(NC(=O)Nc4cc(C(F)(F)F)ccc4F)cc3)cc2[nH]1	4.23%	-1.02%	0.05%	0.97%	0.6%	4.28%	12.6%	1.73%	2.38%	1.35%	1.81%	-1.27%	-0.2%	-2.18%	-2.88%	-0.03%	4.58%	0.6%	1.48%	0.92%
Fc1ccc(-c2nc3n(c2-c2ccncc2)CCS3)cc1	2.21%	-0.75%	-3.53%	0.87%	0.79%	8.6%	19.8%	4.51%	4.67%	3.87%	-0.12%	2.4%	3.63%	4.86%	6.72%	1.57%	4.14%	-2.37%	0.35%	0.46%
CN(C)c1ccc2c(c1)/C(=C/Nc1ccc(S(N)(=O)=O)cc1)C(=O)N2	1.27%	1.9%	5.58%	0.97%	1.33%	0.95%	-0.05%	6.96%	36.4%	6.41%	32.7%	6.9%	32.5%	3.82%	20.4%	1.64%	9.3%	1.66%	3.67%	3.86%
CCc1ccc(Oc2nccc(-c3c(-c4ccc(F)cc4)ncn3C3CCNCC3)n2)cc1	4.64%	-0.57%	1.55%	1.96%	3.67%	36.5%	37.5%	3.13%	7.96%	3.13%	7.86%	2.89%	4.67%	6.32%	5.64%	2.17%	4.48%	3.36%	3.52%	1.93%
COc1ccc(C2=C(N3CCc4ccccc43)C(=O)NC2=O)cc1	4.07%	2.43%	0.92%	2.76%	1.74%	4.85%	5.21%	3.48%	5.45%	3.65%	4.14%	1.18%	2.26%	4.31%	7.73%	3.88%	6.21%	1.85%	4.28%	-0.02%
C/C(Nc1ccc(S(N)(=O)=O)cc1)=C1/C(=O)Nc2ccccc21	1.66%	4.83%	2.32%	-0.92%	-0.57%	-0.79%	-0.11%	4.3%	32.8%	2.37%	19.8%	4.34%	28.2%	2.57%	41.9%	-1.24%	3.04%	-1.74%	3.41%	2.01%
NCc1ccc(-n2c(-c3nonc3N)nc3cnccc32)cc1	9.98%	-0.49%	2.47%	1.78%	1.8%	4.33%	4.65%	6.36%	23.2%	5.76%	22.6%	4.49%	13.3%	33.9%	88.2%	4.41%	13.6%	1.06%	10.1%	4.09%
NC(=O)c1cc(-c2ccncc2)cc(-c2ccccc2)c1N	-2.35%	1.2%	1.19%	-0.48%	-0.33%	1.32%	-0.36%	4.42%	8.02%	5.42%	11.9%	2.69%	1.61%	4.36%	7.85%	3.23%	9.56%	2.09%	6.55%	2.08%
COc1cc(Nc2ncc3c(C)nc(-c4cccc(Oc5ccccc5)c4)n3n2)cc(OC)c1OC	11.9%	0.71%	0.09%	3.12%	3.35%	8.12%	7.79%	1.87%	6.76%	3.73%	29.3%	1.25%	3.17%	3.48%	10.8%	0.32%	0.56%	0.07%	1.2%	0.41%
O=C(Nc1n[nH]c2nc(-c3ccco3)ccc12)C1CC1	8.47%	-5.65%	-0.3%	3.08%	2.89%	7.07%	7.18%	-0.31%	0.25%	3.27%	1.53%	0.31%	0.56%	2.23%	2.05%	1.89%	9.62%	0.06%	4.01%	0.19%
C[C@@H](Oc1cc(-n2cnc3ccc(OCC4CCN(C)CC4)cc32)sc1C(N)=O)c1ccccc1Cl	9.2%	0.87%	4.91%	2.09%	4.06%	2.95%	3.34%	3.83%	24.3%	4.91%	31.2%	6.41%	23.9%	7.59%	37.9%	2.4%	5.78%	1.96%	5.86%	3.52%
CS(=O)(=O)CCNCc1ccc(-c2ccc3ncnc(Nc4ccc(OCc5ccccc5)c(Br)c4)c3c2)o1	2.27%	-2.49%	-1.71%	1.3%	0.14%	3.07%	2.03%	1.99%	1.61%	3.89%	-0.13%	2.98%	2.37%	5.3%	5.37%	2.72%	6.16%	2.36%	7.73%	0.23%
COc1ccc(-c2ccc3c(NC(=O)C4CC4)n[nH]c3n2)cc1	3.76%	-1.52%	2.41%	1.32%	1.4%	1.44%	3.8%	1.93%	5.02%	2.03%	2.41%	0%	-0.43%	-1.74%	-0.77%	3.03%	21.5%	1.32%	5.48%	0.67%
O=C1Nc2ccc(I)cc2C1=Cc1cc(Br)c(O)c(Br)c1	-4.68%	0.92%	1.91%	1.65%	4.08%	2.77%	3.75%	0.84%	2.09%	-0.57%	2.16%	1.14%	2.32%	2.86%	13.8%	2.2%	7.73%	2.51%	17.6%	-0.39%
CN1CCN(CCCNc2nc3ccc(Oc4ccc(NC(=O)Nc5cc(C(F)(F)F)ccc5F)cc4)cc3[nH]2)CC1	-0.71%	-6.99%	-0.8%	-0.45%	-0.49%	3.34%	18.3%	0.78%	0.66%	5.08%	0.11%	1.5%	2.34%	0.4%	-0.26%	2.77%	15.5%	0.67%	9.51%	-0.44%
O=C(Nc1ccc(Oc2ccc3[nH]c(NC(=O)c4ccccc4)nc3c2)cc1)Nc1cc(C(F)(F)F)ccc1F	5.19%	-1.34%	-0.03%	1.97%	1.81%	4.88%	16.7%	2.51%	5.14%	3.79%	22.9%	0.56%	3.1%	3.83%	2.36%	3.79%	21%	2.44%	22.1%	-0.01%
COc1cc2ncn(-c3cc(OCc4cccs4)c(C(N)=O)s3)c2cc1OC	-2.56%	-9.99%	-0.46%	0.78%	1.78%	1.75%	2.97%	2.63%	15.8%	3.86%	20.3%	2.12%	9.4%	2.35%	4.91%	3.56%	14.7%	3.17%	13%	1.68%
Cc1ccc(C(=O)NC2CCC2)cc1-c1ccc(C(=O)NCC2CC2)cc1	4.36%	0.61%	4.16%	1.17%	0.94%	5.84%	18.9%	2.6%	1.46%	3.09%	0.6%	0.84%	0.72%	3.33%	1.69%	0.33%	3.09%	0.84%	1.97%	0.5%
COc1cc(C)c(N(C)C(=O)CN(C)C)cc1Nc1nc(Nc2cccc(F)c2C(N)=O)c2cc[nH]c2n1	1.79%	-2.4%	-3.85%	-0.22%	0.04%	1.56%	0.17%	0.72%	1.97%	3.34%	4.11%	1.12%	1.75%	-1.34%	5.45%	-0.51%	1.72%	-1.19%	-0.74%	0.4%
